In PubChem BioAssay (NCI) one finds growth data, which are given here for 13 compounds.

Among the test systems are DU-145 prostate; K-562 leukemia; MALME-3M melanoma; MDA-MB-231 breast; RXF 393 renal; SF-268 CNS; SF-295 CNS; SF-539 CNS; UACC-257 melanoma; M14 melanoma.
Holding throughout (test): NCI-60 one-dose screen, 48 h (100 = growth as untreated, 0 = no growth, -100 = all killed)
Conditions in all cases: 10 µM unless noted

This is part of a sample that, as a whole, favours compounds with a hit. Of some 83,000 tested, about 20% had one in any assay.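 Method: cells in 96-well plates; compound added at one concentration; 48 h incubation; percent growth measured; values under 10 scored active.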 A number with no mark means an inactive call. Active and inactive are the calls of the source.

For `CCCCCCCCCCOC(C)=O`, the growth is 112% in the assay with DU-145 prostate; 107% with K-562 leukemia; 108% in the assay with MALME-3M melanoma; 107% with MDA-MB-231 breast; 112% with RXF 393 renal; 106% with SF-268 CNS. The growth is 80% in the assay on SF-295 CNS, 96.1% in the assay on SF-539 CNS, 94% in the assay on UACC-257 melanoma and 106% in the assay on M14 melanoma.
Take `Nc1ccn(C2O[C@H](CO)[C@@H](O)[C@@H]2O)c(=O)n1` (stereo partly drawn): the growth in the assay on DU-145 prostate was 29.6%; in the assay with K-562 leukemia it was 62.4%; with MALME-3M melanoma, 57.2%; in the assay with MDA-MB-231 breast, 68.8%; in the assay on RXF 393 renal, 83.4%; in the assay on SF-268 CNS, 34%. For the same compound, the growth is 50.8% in the assay on SF-295 CNS, 72.4% in the assay with SF-539 CNS, 54.5% in the assay on UACC-257 melanoma and -15.7% (active) in the assay with M14 melanoma.
Consider `CN1C(=O)C(C2=NN(C=O)C(c3ccc(F)cc3)C2)C(=O)N(C)C1=O` (stereo not drawn), for which the growth in the assay on DU-145 prostate was 106%; with K-562 leukemia it was 94.2%; in the assay on MALME-3M melanoma, 95.8%; in the assay on MDA-MB-231 breast, 106%; in the assay with RXF 393 renal, 95.5%; in the assay with SF-268 CNS, 96.9%. In addition, the growth with SF-295 CNS is 99.2%; in the assay with SF-539 CNS, 102%; in the assay on UACC-257 melanoma, 69.3%; in the assay with M14 melanoma, 98.5%.
As to `[N-]=[N+]=NCc1cccc(/C(O)=C/C(=O)C(=O)O)c1`, the growth in the assay on DU-145 prostate was 92.1%; in the assay with K-562 leukemia, 110%; with MALME-3M melanoma it was 91.5%; in the assay on MDA-MB-231 breast, 88.4%; in the assay on RXF 393 renal, 24.6%; with SF-268 CNS, 91.5%. Besides, the growth with SF-295 CNS is 143%; in the assay with SF-539 CNS, 100%; in the assay with UACC-257 melanoma it was 100%; in the assay on M14 melanoma, 118%.
Turning to `O=C1CNc2cc(Cl)ccc2N1`, the growth in the assay with DU-145 prostate was 121%; in the assay on K-562 leukemia, 104%; in the assay on MALME-3M melanoma, 104%; with MDA-MB-231 breast, 98.3%; in the assay on RXF 393 renal it was 101%; with SF-268 CNS, 103%. The growth with SF-295 CNS was 105%; in the assay with SF-539 CNS, 106%; with UACC-257 melanoma it was 113%; in the assay on M14 melanoma it was 114%.
As for `COc1ccc2nc(NC(=O)CN3CCn4c(nnc4C(F)(F)F)C3)sc2c1`, the growth is 106% in the assay on DU-145 prostate; 90.5% in the assay with K-562 leukemia; 106% with MALME-3M melanoma; 96.6% in the assay on MDA-MB-231 breast; 91% with RXF 393 renal; 93.5% in the assay with SF-268 CNS. Besides, the growth in the assay on SF-295 CNS is 92.5%; in the assay on SF-539 CNS it was 93.7%; in the assay with UACC-257 melanoma, 99.5%; in the assay with M14 melanoma, 85.1%.
For `C=C1CCC2C3(C)COC(c4ccccc4)OC3CCC2(C)C1C/C=C1/C(=O)OCC1OC(C)=O` (stereo not drawn), the growth in the assay on DU-145 prostate is 108%; with K-562 leukemia, 74.2%; with MALME-3M melanoma, 105%; with MDA-MB-231 breast, 94.9%; in the assay on RXF 393 renal, 41%; with SF-268 CNS, 102%. Besides, the growth is 100% in the assay with SF-295 CNS, 105% with SF-539 CNS, 91.3% with UACC-257 melanoma and 89.4% in the assay with M14 melanoma.
In the case of `O=C(Nc1ccc(Cl)cc1)Nc1ccccc1CNc1nc(Nc2ccc(OCCN3CCCC3)cc2)ncc1Cl`, the growth is -42.9% (active) in the assay with DU-145 prostate; -4.05% (active) with K-562 leukemia; -81% (active) with MALME-3M melanoma; -51% (active) in the assay on MDA-MB-231 breast; -64.6% (active) in the assay with RXF 393 renal; 41.7% in the assay on SF-268 CNS. Also, the growth in the assay on SF-295 CNS is 89.2%; in the assay on SF-539 CNS it was 77.6%; in the assay with M14 melanoma, -76.3% (active).
`Cc1cnc2nc(-c3ccc(N(C)C)cc3)cn2c1`: the growth was 109% in the assay with DU-145 prostate; 97.1% in the assay with K-562 leukemia; 97.8% in the assay with MALME-3M melanoma; 107% in the assay on MDA-MB-231 breast; 79.7% with RXF 393 renal; 122% with SF-268 CNS. The growth in the assay with SF-295 CNS was 106%; in the assay on SF-539 CNS it was 100%; with UACC-257 melanoma, 102%; with M14 melanoma, 100%.
As to `NC(=O)NC1(C(=O)O)CCCC1`, the growth in the assay on DU-145 prostate was 118%; in the assay with K-562 leukemia it was 99.9%; in the assay on MALME-3M melanoma, 114%; with MDA-MB-231 breast, 109%; in the assay with RXF 393 renal, 125%; in the assay with SF-268 CNS, 106%. The growth in the assay with SF-295 CNS is 116%; in the assay with SF-539 CNS, 102%; in the assay on UACC-257 melanoma, 101%; in the assay on M14 melanoma, 113%.
Turning to `Cc1ccc2nc(SCC(=O)Nc3ccc(-c4nc5ccccc5s4)c(Cl)c3)[nH]c2c1`, the growth was 132% in the assay with DU-145 prostate; 109% in the assay with K-562 leukemia; 131% with MALME-3M melanoma; 113% in the assay on MDA-MB-231 breast; 98.6% in the assay with RXF 393 renal; 105% in the assay on SF-268 CNS. Also, the growth was 106% with SF-295 CNS, 109% in the assay with SF-539 CNS, 96.9% in the assay with UACC-257 melanoma and 111% with M14 melanoma.
For `O=C(C(=O)N1CCOCC1)c1cn(CCCn2cc(C(=O)C(=O)N3CCOCC3)c3ccccc32)c2ccccc12`, the growth is 115% in the assay on DU-145 prostate; 111% in the assay with K-562 leukemia; 99.8% in the assay on MALME-3M melanoma; 93.4% in the assay with MDA-MB-231 breast; 119% in the assay with RXF 393 renal; 105% in the assay with SF-268 CNS. The growth in the assay on SF-295 CNS was 106%; with SF-539 CNS, 102%; with UACC-257 melanoma, 107%; with M14 melanoma, 101%.
As to `O=C1/C(=C/c2ccccc2Cl)CCc2ccccc21`, the growth with DU-145 prostate is 108%; in the assay with K-562 leukemia, 105%; in the assay with MALME-3M melanoma, 104%; in the assay on MDA-MB-231 breast, 111%; in the assay with RXF 393 renal it was 107%; in the assay with SF-268 CNS, 96.7%. The growth with SF-295 CNS was 65.3%; in the assay on SF-539 CNS, 106%; in the assay on M14 melanoma, 104%.
